In PubChem BioAssay AID808 (Columbia University Molecular Screening Center, 2007):
Among all 93,000 compounds or so, about 180 (0.19%) were called active. This excerpt belongs to a sample that is enriched for actives. Values without a mark were called inactive.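 The calls were made as follows: active = activation above the screen mean plus 3 SD, with well images confirming the hit on visual review (cut at about 28% in these data, passing the limit was not always enough); inconclusive = activation above that limit but images do not confirm it; inactive = activation not above that limit.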

test: potentiators of TNFa-induced VCAM1 expression, primary screen, imaging, HUVEC, TNFa stimulus, immunofluorescence (AID 808); conditions: HUVEC TNFa-stimulated VCAM-1 immunofluorescence, high-content imaging; at 2 µM; active compounds read high;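 also: signal is the number of cytoplasmic VCAM-1 stained grains per positive cell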

| SMILES | activation |
| --- | --- |
| COC(=O)CN1C(=O)C2(C(C(=O)OC)=C(N)Oc3ccccc32)C2=C1CC(C)(C)CC2=O (stereo not given) | 33.9% (active) |
| c1cncc(CNC2=NCCC2)c1 | -5.4% |
| CCOC(=O)C(O)(c1ccc(N)c(OC)c1)C(F)(F)F (stereo not given) | -9.7% |
| O=C(NCC(c1cccnc1)N1CCN(c2ccccc2)CC1)Oc1ccccc1 (stereo not given) | 1.5% |
| CNC(=O)N(C)c1nnc(C(C)(C)C)s1 | 4.6% |
